Screening data as filed in PubChem.
Compounds with a hit are over-represented: about 12% of the library has one in this group of screens.
KCC2 mod: KCC2 cotransporter modulators, thallium flux, primary screen, cell-based, HEK293 KCC2, FluoZin-2 fluorescence, MLSMR; Solute carrier family 12 member 5 (Homo sapiens), Q9H2X9; KCC2 cells, thallium flux FluoZin-2 fluorescence; B-score of Tl+ flux slope (higher = more flux/activation; lower = inhibition) at 10 µM; 2.2% of 190,000 active; AID 1456, 2008;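 active = thallium flux slope and its plate-corrected score both differing from the plate sample mean at a set confidence after two filtering rounds, in either direction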;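 note: slope of fluorescence scaled to starting intensity during 10 to 20 s after thallium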
Target sequence (Q9H2X9 whole entry, looked up): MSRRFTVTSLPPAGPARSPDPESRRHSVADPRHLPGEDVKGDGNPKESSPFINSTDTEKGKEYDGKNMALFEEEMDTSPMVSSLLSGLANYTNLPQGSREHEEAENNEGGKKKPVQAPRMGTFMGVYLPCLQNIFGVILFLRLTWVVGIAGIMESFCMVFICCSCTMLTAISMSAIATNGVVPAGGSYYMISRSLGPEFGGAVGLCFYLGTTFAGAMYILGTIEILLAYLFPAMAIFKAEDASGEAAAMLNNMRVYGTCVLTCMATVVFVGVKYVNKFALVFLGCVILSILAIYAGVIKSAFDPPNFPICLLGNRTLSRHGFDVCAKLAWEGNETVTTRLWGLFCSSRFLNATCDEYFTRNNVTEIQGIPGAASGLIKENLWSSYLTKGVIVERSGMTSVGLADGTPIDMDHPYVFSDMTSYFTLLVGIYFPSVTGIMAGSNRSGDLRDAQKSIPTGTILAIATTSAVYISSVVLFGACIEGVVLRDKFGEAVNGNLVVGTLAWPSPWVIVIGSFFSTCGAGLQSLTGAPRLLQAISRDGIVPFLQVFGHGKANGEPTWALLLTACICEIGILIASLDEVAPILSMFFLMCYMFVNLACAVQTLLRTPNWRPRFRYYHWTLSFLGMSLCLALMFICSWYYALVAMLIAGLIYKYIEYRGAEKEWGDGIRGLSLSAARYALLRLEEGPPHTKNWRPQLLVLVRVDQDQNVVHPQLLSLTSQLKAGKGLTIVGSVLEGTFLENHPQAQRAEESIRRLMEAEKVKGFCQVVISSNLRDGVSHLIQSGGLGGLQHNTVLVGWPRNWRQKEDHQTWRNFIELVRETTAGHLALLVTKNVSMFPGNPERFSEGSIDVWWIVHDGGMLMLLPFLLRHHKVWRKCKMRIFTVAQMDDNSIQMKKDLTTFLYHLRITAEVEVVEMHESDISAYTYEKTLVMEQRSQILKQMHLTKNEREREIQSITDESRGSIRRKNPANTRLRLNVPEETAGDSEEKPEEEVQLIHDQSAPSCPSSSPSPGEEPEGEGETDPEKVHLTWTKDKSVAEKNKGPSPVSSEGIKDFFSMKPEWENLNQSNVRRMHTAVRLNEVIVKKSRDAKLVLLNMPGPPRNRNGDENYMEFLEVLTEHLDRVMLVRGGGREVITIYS
Insulin prom inh: inhibitors of insulin promoter-driven GFP, primary screen, imaging, TRM-6 cells (human fetal islet line), eGFP reporter, cell count; reporter expression induced with tamoxifen; inhibition, % at 2 µM; 0.9% of 130,000 active; AID 1273, 2008;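 active = inhibition above the mean plus 3 SD, with well images judged a real hit on visual review, cut at about 60% in these data, passing the limit was not always enough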
Lmaj promast: Leishmania major promastigote growth inhibition, primary screen | 9% of 200,000 active | Leishmania major promastigotes, resazurin fluorescence viability | inhibition, % at 10 µM; in the data active = inhibition above about 50%;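 note: promastigotes grown with compound for 44 hours at 28 °C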
ROMK primary: ROMK potassium channel modulators, primary screen, cell-based, thallium flux, MLSMR library; ATP-sensitive inward rectifier potassium channel 1 (Homo sapiens), P48048; Tet-inducible ROMK, thallium flux fluorescence; actives lie on both sides; B-score at 10 µM; 2% of 130,000 active; AID 1918, 2009;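 active = signal ratio slope over the read window, or its plate-corrected B-score, at least 3 SD from the plate mean, either direction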;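 note: B-score of the F/F0 ratio slope over 7 to 12 s after thallium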
WT yeast gro inh: growth inhibition of WT strain, primary screen, mitochondrial fusion inhibitor project, WT and mutant strains, chemical genetic. mitochondrial fusion phenotypic screen. inhibition, % at 10 µM. 2.1% of 190,000 active; in the data active = inhibition above about 58%; tested in S. cerevisiae
Ins promoter up: insulin promoter activators in MIN6 cells, imaging, high-content screening, mouse beta cells. MIN6 insulin promoter-GFP reporter; stronger effect = higher value. z-score at 5 µM. 0.3% of 190,000 active;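 active = z-score above 3 at 5 µM with at least 500 cells counted in the well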
Starred values were filed as active, the others as inactive; i = inactive; . = not tested or not shown.

SMILES	KCC2 mod	Insulin prom inh	Lmaj promast	ROMK primary	WT yeast gro inh	Ins promoter up
CCCN(CCC)C(=O)CCS(=O)(=O)c1cccc2nsnc12	1.4	-78	-8	.	2	0.39
COc1ccc(-c2c(C)n([O-])c(C)c(C)[n+]2=O)cc1	0.9	17	-6	-0.016	-3	0.28
Cc1cccc(C(C)(C)C)c1OCCCCN1CCCC1	-0.45	-53	100*	-0.074	53	-1.2
CCC(C)(C)NC(=O)CN(C(=O)c1snc(C(N)=O)c1N)c1ccc2nc(C)sc2c1	.	25	5	-0.38	5	0.17
NC1=NC(=O)/C(=C/c2ccccc2OS(=O)(=O)c2ccccc2)S1	1.5	27	-5	0.28	6	.
O=S(=O)(Nc1ccc2c(c1)nc1n2CCN(Cc2ccccc2)C1)c1ccc(Cl)cc1	-1.3	.	97*	.	10	-0.29
O=C(NNC(=O)C1CCCN(S(=O)(=O)c2ccc3ccccc3c2)C1)C1CC1 (centres undefined)	0.57	48	-4	-0.71	3	.
CCOC(=O)NNc1ccc(C(F)(F)F)cn1	0.021	.	.	.	.	0.22
C=CCn1nc(-c2ccccc2)c(N2CCCCC2)cc1=O	0.93	22	5	1.4	0	-1.5
O=C(COc1ccccc1)NCC(=O)N/N=C/c1cc(Br)ccc1OCc1ccccc1	-1.9	17	10	0.11	21	-0.02
CCOc1ccc(-c2nnn(CC(=O)c3cc(OC)ccc3OC)n2)cc1	.	64	11	1.5	-16	.
CCN(Cc1ccccc1)S(=O)(=O)c1cc(C(=O)NCC2CCCCC2)ccc1OC	0.11	-32	98*	-0.96	8	-0.67
COc1cc2c(cc1OC)/C(=C/c1ccc(Br)cc1)C(=O)OC2	0.17	71*	31	-0.16	46	-0.13
CCOc1ccc(CN2CCN(Cc3[nH]c4ccc(OC)cc4c3C)CC2CCO)cc1 (centres undefined)	0.84	-22	57*	-0.89	10	0.05
Cc1ccc(O)c(C(CC(=O)NC2CCCCC2)c2ccccc2)c1 (centres undefined)	0.3	.	33	0.077	6	-0.38
CC(C)(C)c1nc(SCC(=O)Nc2nc3c(s2)CCCC3)c2ccccc2n1	-0.6	-13	80*	.	35	.
COc1ccccc1N1CCN(C(CNC(=O)c2ccc3c(c2)OCO3)c2cccnc2)CC1 (centres undefined)	.	0	94*	0.033	42	-0.52
Cc1cc(S(=O)(=O)N(Cc2ccccn2)Cc2ccco2)ccc1-n1cnnn1	0.025	10	-6	0.14	-12	-0.79
COC(=O)C(/C=N/OCc1ccc([N+](=O)[O-])cc1)NC(=O)c1cccc(Cl)c1 (centres undefined)	-1.6	17	-5	-1.5	-19	-0.33
Fc1ccc(NC(=S)N2CCN(C/C=C/c3ccccc3)CC2)c(F)c1	-1.8	.	81*	1.2	23	-0.54
Cc1ccccc1Nc1nc(-c2cccnc2)nc2ccccc12	-2	.	78*	.	33	-0.54
Cc1nccn1CC(O)Cn1c2ccccc2c2ccccc21 (centres undefined)	-0.9	-9	14	-1.1	-13	.
COc1ccc(NC(C)c2cc(Cl)ccc2O)cc1 (centres undefined)	-0.25	-36	8	.	-7	0.32
Cc1ccc2nc(SC(C(=O)Nc3ccc(F)cc3)c3ccccc3)[nH]c2c1 (centres undefined)	0.71	23	11	0.16	60*	-0.06
CCCCNC(=O)c1onc(CSc2ccc(OC)cc2)c1C(=O)O	2.4	.	-10	-0.61	-15	0.23
SMILES	KCC2 mod	Insulin prom inh	Lmaj promast	ROMK primary	WT yeast gro inh	Ins promoter up
O=C(Nc1nc(-c2cc3ccccc3o2)cs1)c1ccc(S(=O)(=O)N2CCCC2)cc1	-0.39	15	23	-0.0088	-1	-1.9
Cc1cc(N)ccc1N1CCCC1	.	-7	58*	.	13	-0.27
COc1ccc(NC(=S)Nc2cccc([N+](=O)[O-])c2)cc1	0.48	-6	87*	.	-8	.
O=C(CSc1nc(SCC(=O)NCc2ccccc2)n(-c2ccccc2)n1)NCc1ccccc1	.	-50	94*	-2.2	-5	0.1
CCc1ccc(C(C)NC(=O)/C(C#N)=C\c2cn[nH]c2-c2ccccc2)cc1 (centres undefined)	-0.12	3	27	-0.5	59*	1.3
COc1cccc2c1C(=O)c1c(O)c3c(c(O)c1C2=O)C[C@@](O)(C(=O)CO)C[C@@H]3O[C@H]1C[C@H](N)[C@H](O)[C@H](C)O1	i	-355	100*	.	59*	.
O=C(NCc1ccc2c(c1)OCO2)C1CC(=O)N(c2ccc(F)cc2)C1 (centres undefined)	0.31	56	-4	0.026	-9	.
O=C1NC(=Nc2ccccc2)c2ccc([N+](=O)[O-])cc21	0.46	48	67*	0.22	9	-0.73
COc1ccc(-c2cc(C(F)(F)F)n3ncc(C(=O)O)c3n2)cc1OC	0.33	0	1	.	3	-0.3
Cc1ccccc1OCC(=O)NCC1CCCO1 (centres undefined)	1.1	-17	-5	.	2	.
CC(C)N1CCN(Cc2cnc(-c3ccccc3)s2)CC1CCO (centres undefined)	1.3	.	.	.	.	0.21
Cc1ccccc1N=C(NOCc1ccc(Cl)cc1Cl)c1nonc1N	1	-42	13	1.4	78*	0.29
CCOc1ccccc1N1C(=O)CC(Sc2ncccc2C(=O)O)C1=O (centres undefined)	.	67	-3	-0.034	9	.
OC(CNCc1ccccc1)Cn1ccc2ccccc21 (centres undefined)	0.24	-16	96*	-2.3	11	-0.64
O=C1c2ccccc2CC1(Cc1ccccc1)Cc1ccccc1	-0.15	-216	23	-0.094	73*	.
CCCCCNCC(=O)Nc1cccc(C(=O)Nc2cccc(C(F)(F)F)c2)c1	0.84	.	27	0.031	78*	-0.56
CCc1c(C)nc2cc(-c3cc(OC)cc(OC)c3)nn2c1N1CCN(CCN2CCOCC2)CC1	-0.2	-7	88*	-1	7	-1.2
COc1cc(NC(=O)NCCN2CCN(c3ccc(Cl)cc3)CC2)ccc1C	0.49	53	21	-0.7	34	-0.5
Cc1ccc(C2(C)CC(C)(C)N(C(=O)CSc3nnc(C)s3)c3ccccc32)cc1 (centres undefined)	-0.66	-62	28	-0.51	59*	-0.49
O=C(O)c1ccc(OCC(O)Cn2c3ccccc3c3ccccc32)cc1 (centres undefined)	-0.53	.	.	.	.	-0.06
CCOc1ccc2nc(N3CCC(C(=O)N4CCN(C5CCCCC5)CC4)CC3)sc2c1	-0.41	.	95*	.	13	.
COc1ccccc1N1CCN(CCCCOc2cccc3ccccc23)CC1	-0.55	-25	29	-0.12	56	-1.1
CNCc1ccccc1OCc1ccccc1F	-0.36	.	8	-0.83	-6	-1.3
CN(CC(=O)Nc1ccccc1Cl)C(=O)c1cc(=O)[nH]c2ccccc12	-0.42	.	.	.	.	0.08
COc1ccccc1N1CN(CCc2ccccc2)CNC1=S	0.41	.	.	.	.	1
COc1ccc(S(=O)(=O)N2CCC(C(=O)N3CCCCC3)CC2)cc1OC	.	.	-1	0.29	61*	-0.6
